# Assay outcomes deposited in PubChem BioAssay by National Center for Advancing Translational Sciences (NCATS).
# PNC inhibitor = blocks assembly of the perinucleolar compartment; PC3M PTB-GFP, PNC prevalence imaging, 16 h; hits give low values; activity change (PNC), negative = inhibition, % at 10 µM; 140,000 compounds, 3.1% hits;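 active = readout at or below -70, meaning at least 70% loss of cells showing the perinucleolar compartment, a nuclear body marking cancer cells; inconclusive = readout between -30 and a set limit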;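 also: plate controls were DMSO wells for no effect and camptothecin positive control wells for full effect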
#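 Read-out is percentage of cells bearing a perinucleolar compartment, from automated 20x imaging of fixed, Hoechst-stained PC3M PTB-GFP cells. Cells were seeded 4 h, then exposed 16 h to compound (23 nl of library stock) in duplicate plates.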
# IMPase inh = membrane-permeable compound that blocks inositol monophosphatase. P97697. CHO-M1 cells, IP1 accumulation, HTRF TR-FRET ratio. inhibition (IP1 accumulation), % at 46.1 µM. 120,000 tested, under 10 active. AID 901; active = well fitted curve in the direction sought with a large enough effect in the signal ratio, not every such curve was filed as active; inconclusive = small, poorly fitted or top-dose-only effect, or a change in a side signal; inactive = no such curve, though single readings can be large or run the other way; the % refers to the signal ratio;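 also: cells stimulated with carbachol in lithium chloride buffer; plate controls were DMSO basal wells for no effect and reference inhibitor wells for full effect; higher means more IMPase inhibition seen as more IP1 and lower FRET ratio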
# Target sequence (P97697 whole entry, looked up): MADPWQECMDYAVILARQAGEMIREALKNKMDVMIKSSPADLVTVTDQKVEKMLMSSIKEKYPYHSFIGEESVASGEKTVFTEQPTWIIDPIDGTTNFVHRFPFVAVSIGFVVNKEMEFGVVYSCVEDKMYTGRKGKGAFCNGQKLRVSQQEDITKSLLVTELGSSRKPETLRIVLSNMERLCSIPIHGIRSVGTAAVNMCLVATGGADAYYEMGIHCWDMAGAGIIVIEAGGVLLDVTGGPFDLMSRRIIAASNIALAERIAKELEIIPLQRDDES
#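 Carbachol-driven Gq signalling in CHO-M1 cells (2000/well) generates IP1. Compounds that block IMPase raise IP1 and so reduce the FRET signal from Eu-anti-IP1 and d2-IP1 after a 10 min room-temperature lysis.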
# LMNA splice mod = LMNA splicing modulation. HeLa LMNA splicing GFP/RFP minigene ratio, 48 h. Potency, µM (highest dose often 46.1 µM), for the others: at the highest dose ratio change, negative = inhibition, usual class: inhibitors. AID 1487. 200,000 compounds, 0.01% hits; active = well fitted inhibition curve with a large enough effect in the signal ratio, with a control signal flat, not every such curve was filed as active; inconclusive = small, poorly fitted or top-dose-only effect, or effect the other way, or a change in a side signal; the % refers to the signal ratio; also: potency is read from the fitted curve at half-maximal effect
#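 S3 HeLa cells stably expressing lamin A-EGFP splicing minigene plus DsRed2, 600 cells/well, 48 h compound exposure at 37C. Laser-scanning cytometry; analysed as GFP (500-530 nm)/RFP (575-640 nm) total intensity ratio; 0.5% DMSO vehicle.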
# An asterisk follows results filed as active; ? = inconclusive; . = not tested or not shown; [ ] = another dose, or the depositor's remark. The sample as a whole holds a higher share of hits than the screen did. Unless noted, % is scaled to controls: 0 for no effect and ±100 for the full control effect.
SMILES,PNC inhibitor,IMPase inh,LMNA splice mod
CCc1ccccc1NC1=NCC(=O)N1C1CCCC1,.,.,8.8%[46 µM]
COc1c2c(nc3occc13)C(CC=C(C)C)(OC)C(O)CC2 (stereo not given),-100.1*,-6.7,?
CC[n+]1c(C)sc2c(C)cc(C)cc21,-99.2*,0.2[1.84 µM],7.6%
COc1cc(C(=O)Nc2nnc(S(=O)(=O)N(C)c3ccccc3)s2)cc(OC)c1OC,.,.,14.4%[46 µM]
COc1ccc(NC(=O)c2nc(S(C)(=O)=O)ncc2N(Cc2ccc(C)cc2)Cc2ccco2)cc1Cl,.,.,26.2%[46 µM]
O=C(CSc1nnc(-c2ccncc2)n1Cc1ccco1)Nc1nccs1,-100.0*,?,-10.9%
COc1ccc(-c2nnc3c4ccccc4c(C)nn23)cc1,-88.9*,8.8,?
O=C(c1cccs1)N1CCN(Cc2ccccc2)CC1,-109.0*,.,-5.5%
Cc1nnc2n(-c3ccccc3)c(=O)c3c4c(sc3n12)CCCC4,34.9,.,-8.3%
Cc1ccc(-n2c(Cc3cccn3C)nnc2SCC(=O)Nc2nnc(C)s2)cc1,4.6,-16.1,8.4%
COc1ccc(C2(O)CC3CCC(C2)N3c2nc(C)cc(C)c2C#N)cc1 (stereo not given),34.0,6.4,-16.9%
COC(=O)Cc1nnc(NC(=O)c2ccccc2)s1,-94.7*,1.6,-3.7%
CCCCC1(CCCC)NC(=S)N(Nc2ccc(C)cc2)C1=O,-90.0*,6.7,-3.7%
CCc1ccc(NC(=O)CN2CCN(Cc3ccccc3)S2(=O)=O)cc1,.,.,-15.9%[46 µM]
N#CC1=C2SCC(O)(c3ccccc3)N2C(=O)CC1c1ccccc1F (stereo not given),0.4,5.0,?
O=C(CCc1ccc(S(=O)(=O)N2CCOCC2)cc1)N/N=C/c1ccc(O)c(O)c1O,-110.5*,.,16.2%
COc1ccc(CCC(C)NC2C3CC4CC(C3)CC2C4)cc1 (stereo not given),-108.4*,13.8,16.3%
CCOc1ccccc1NC(=O)CSc1nc(=O)[nH]c2c1CCCC2,.,.,1.7%[46 µM]
CC(C)CC(C(=O)OCC(=O)c1c(N)n(C)c(=O)n(C)c1=O)N1C(=O)C2CC=CCC2C1=O (stereo not given),.,.,0.4%[46 µM]
CC(=O)Nc1ccc2c(c1)C(=O)c1ccccc1C2=O,-3.5,-5.6,0.9%
Cc1ccc2nc(COc3cccc(NC(=O)COc4ccccc4F)c3)cc(=O)n2c1,.,.,5.1%[46 µM]
CCOC(=O)NCc1ccc2c(c1)cc(C)n2C,42.4,5.4,-9.5%
O=C(CSc1nnc(Cc2ccc(Cl)cc2)o1)Nc1ccccc1,.,.,-17.4%[46 µM]
N#CCCn1cc(/C=C/C(=O)O)c(-c2ccc(F)cc2)n1,.,.,-6.0%[46 µM]
COc1ccc(CC(=O)Nc2cc(-c3cn4cccnc4n3)ccc2OC)cc1,.,.,-4.3%[46 µM]
SMILES,PNC inhibitor,IMPase inh,LMNA splice mod
CCCCC(=O)Nc1cccc(-c2nc3ccccc3s2)c1,.,.,1.0%[46 µM]
CC(=O)N1c2c(cc(Br)cc2S(=O)(=O)N2CCN(C(=O)c3ccco3)CC2)CC1C (stereo not given),-100.0*,-11.4,-10.4%
COc1ccc(C2CC(c3ccc(F)cc3)Nc3nc(N)nn32)cc1 (stereo not given),39.5,3.4,-6.7%
O=S(=O)(CCc1nc2ccccc2o1)c1ccc2ccccc2c1,9.4,1.4,1.5%
COc1ccc(C2CC(=O)C3=C(C2)Nc2ncnn2C3c2ccccc2)cc1 (stereo not given),-107.1*,-1.7,-2.1%
CC1(C)Cc2cccc(OCC(=O)N3CCN(S(=O)(=O)c4ccccc4F)CC3)c2O1,-93.6*,6.6,12.9%
Cn1nc(-c2ccc(Cl)cc2)c2cc(C(=O)NC3CC3)sc21,-86.0*,4.0,13.9%
COc1ccc(Cl)cc1NC(=O)Cc1c(F)cccc1Cl,56.7,.,4.8%
CCOC(=O)c1[nH]c2ccccc2c1NC(=O)CCN1CC(C)OC(C)C1 (stereo not given),25.5,6.1,0.3%
CCN(CC)C1=CC2=CC(=C(C#N)C#N)CCC2CC1 (stereo not given),-134.0*,.,?
N=c1c2c(-c3ccccc3)c(-c3ccccc3)n(Cc3ccco3)c2ncn1CCCn1ccnc1,-98.3*,.,?
O=C(CSCc1c(Cl)cccc1Cl)Nc1ccc2c(c1)OCCO2,-83.4*,.,?
N#Cc1nc(COc2ccc(Cl)cc2)oc1N1CCCCCC1,?,47.1,0.3%
O=C1NC2(CCCc3ccccc32)C(=O)N1Cc1nnc(-c2ccccc2Br)o1 (stereo not given),-82.8*,3.3,?
COCCn1c(SCC(=O)c2[nH]c(C)c(C(C)=O)c2C)nc2ccccc21,6.9,9.6,-4.6%
CCCn1ccc2c(OCC(=O)Nc3cc(C)ccc3C)cccc2c1=O,.,.,5.3%[46 µM]
O=C(Nc1cc(Cl)ccc1O)c1cc2n(n1)C(C(F)(F)F)CC(c1ccc3c(c1)OCO3)N2 (stereo not given),-84.2*,3.1,?
Cc1cc(C)nc(SCc2nnc(SCC(=O)Nc3nc(-c4ccccc4)cs3)n2C)n1,-11.6,?,-4.3%
Cc1ccc(S(=O)(=O)N2CCN(c3ccc([N+](=O)[O-])c(NCCN4CCOCC4)c3)CC2)cc1,-83.0*,0.9,-12.2%
CCC1(CC)N([O-])C(C)=C(c2ccccc2)[N+]1=O,7.7,-4.7,6.9%
COc1ccc(Cc2nc3ccc(C(=O)NCCCN4CCN(C)CC4)cc3o2)cc1,.,.,-1.2%[46 µM]
COc1ccc(C(=O)OCCN2CCOCC2)cc1,-100.0*,7.3,0.0%
C=C(CO)C1Cc2c(ccc3c(=O)c4c(oc23)COc2cc(OC)c(OC)cc2-4)O1 (stereo not given),.,-7.7,.
CCc1ccccc1NC(=O)CSc1ncc(S(=O)(=O)c2ccc(C(C)C)cc2)c(N)n1,.,.,9.5%[46 µM]
CC(=O)c1cccc(NC(=O)c2ccc(NS(C)(=O)=O)cc2)c1,-118.9*,11.0,-4.0%
SMILES,PNC inhibitor,IMPase inh,LMNA splice mod
O=C(Nc1cccnc1)c1ccc(NC(=O)c2ccco2)cc1,-23.0,3.6,13.2%
CC(=O)c1ccc(N2CCN(C(=O)CS(=O)(=O)c3cccc4nsnc34)CC2)cc1,.,.,10.4%[46 µM]
COc1ccc(-c2cn3nc(N4CCCC(C(=O)Nc5cccc(OC)c5)C4)sc3n2)cc1 (stereo not given),.,.,-6.1%[46 µM]
c1ccc(-c2ccccc2OCCCN2CCCC2)cc1,-107.0*,.,3.3%
COC(=O)c1c(N)n(-c2ccc(OC)c(OC)c2)c2nc3ccccc3nc12,.,9.2,.
COc1ccc(C2CC(=O)C3=C(C2)Nc2ncnn2C3c2ccccc2C)cc1 (stereo not given),34.9,-4.9,3.5%
COc1ccccc1NC(=O)Cc1c(C(=O)O)[nH]c2ccc(Cl)cc12,.,.,9.2%[46 µM]
CN1CCN(S(=O)(=O)c2ccc3ccccc3c2)CC1,15.6,-9.4,-5.5%
CCCCC/C=N\NC(=O)Cc1ccc([N+](=O)[O-])cc1,-94.6*,-8.5,-0.5%
Cc1ccc(S(=O)(=O)NC(C(=O)OCC(=O)NC(=O)c2cccn2C)C(C)C)cc1 (stereo not given),39.2,-6.3,2.4%
CC(=O)c1c(C)[nH]c(C(=O)COc2cc(C)ccc2C(C)C)c1C,-86.4*,15.1,?
CCOC(=O)N/N=C/c1c(C)nn(-c2ccccc2Cl)c1Cl,-8.9,3.7,-6.9%
Clc1ccccc1CN(Cc1ccco1)Cc1nnnn1C1CCCC1,?,2.4,-7.0%
COc1cc(CN(C(=O)c2ccccc2)c2ccccn2)cc(OC)c1OC,.,.,17.6%[46 µM]
COCCn1c(CNC(=O)c2cc(OC)c(OC)c(OC)c2)nc2cccnc21,.,.,19.7%[46 µM]
CC(=O)c1cc(C#N)c(Oc2ccc(F)cc2)nc1C,7.2,-0.1,-0.9%
